AmpC detergent – AmpC beta-lactamase inhibition with detergent present | P00811 | AmpC hydrolysis of nitrocefin, absorbance 480 nm, 0.01% Triton | Potency, µM (doses to about 114 µM), for the others: at the top dose activity change, negative = inhibition, most hits filed as inhibitors | hit rate 0.041% among 370,000 | AID 485294;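 note: potency is the fitted concentration of half-maximal effect; 0% = no-compound wells and -100% = no-enzyme wells; nearly all actives have a fitted effect of over 25% in size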
Target sequence (P00811 whole entry, looked up): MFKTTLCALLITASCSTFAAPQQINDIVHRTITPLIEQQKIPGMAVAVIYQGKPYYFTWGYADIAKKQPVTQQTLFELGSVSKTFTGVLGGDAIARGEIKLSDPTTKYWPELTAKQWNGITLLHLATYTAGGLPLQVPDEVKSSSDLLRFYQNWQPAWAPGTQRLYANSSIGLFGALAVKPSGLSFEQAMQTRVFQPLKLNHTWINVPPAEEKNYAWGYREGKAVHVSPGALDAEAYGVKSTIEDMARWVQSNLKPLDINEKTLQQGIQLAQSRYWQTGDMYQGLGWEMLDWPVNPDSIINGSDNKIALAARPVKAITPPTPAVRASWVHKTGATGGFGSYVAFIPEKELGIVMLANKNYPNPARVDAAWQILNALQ
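20 mM phosphate pH 7.0 + 0.01% (detergent screen) or 0.0001% Triton X-100; 5.3 nM AmpC reagent; cpd preinc 15 min RT; nitrocefin (800 uM stock) to start; A480 q20 s × 4 min; Activity was normalised to no-enzyme and no-compound control wells.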
Pf growth 96h – P. falciparum growth inhibition at 96 hours. P. falciparum luciferase reporter growth, 96 h. Potency, µM (series often up to 28.7 µM), without a hit: top-dose activity change, negative = inhibition, hits mostly inhibitors. hit rate 6.9% among 320,000; note: potency is the fitted concentration of half-maximal effect; % is set by controls: 0 for no effect and ±100 for the full control effect
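Erythrocytes infected with luciferase-expressing P. falciparum were dispensed at 2% hematocrit and 0.05% parasitemia (final), then incubated with compounds 96 hours at 37 C in 5% CO2. Luminescence after detection reagent addition reported growth.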
AmpC no deterg – blocks E. coli AmpC beta-lactamase in detergent-free assay. AID 485341. Potency, µM (series often up to 57.1 µM), inactives show at the highest dose activity change, negative = inhibition, actives largely listed as inhibitors. hit rate 0.52% among 330,000. AmpC nitrocefin hydrolysis, absorbance 480 nm, 0.0001% Triton;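 note: potency is the fitted concentration of half-maximal effect; plate controls were no compound for no effect and no enzyme for full effect; nearly all actives have a fitted effect of over 20% in size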
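20 mM phosphate pH 7.0 + 0.01% (detergent screen) or 0.0001% Triton X-100; 5.3 nM AmpC reagent; cpd preinc 15 min RT; nitrocefin (800 uM stock) to start; A480 q20 s × 4 min; Activity was normalised to no-enzyme and no-compound control wells.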
SARS PLpro yeast-1 – SARS-CoV PLP inhibition in yeast; S. cerevisiae expressing SARS-CoV PLpro, growth rescue; Potency, µM (top dose mostly 32.9 µM), for the others: top-dose activity, positive = growth rescue, hits mostly activators; hit rate 0.19% among 330,000; AID 485353; calls by dose curve; note: potency is the fitted concentration of half-maximal effect; 0% is about no effect; nearly all actives have a fitted effect of over 55% in size
Sm TGR inh – inhibitors of Schistosoma mansoni thioredoxin glutathione reductase. Q962Y6. purified TGR, DTNB reduction, TNB absorbance 405 nm. Potency, µM (top dose mostly 114 µM), without a hit: at the top dose activity change, negative = inhibition, usual class: inhibitors. hit rate 3% among 360,000. AID 485364; note: potency is the fitted concentration of half-maximal effect; % is set by controls: 0 for no effect and ±100 for the full control effect; nearly all actives have a fitted effect of over 60% in size
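TGR 20 nM + NADPH 100 uM (dispensed conc.), cpd preinc 15 min RT; start with NADPH (500 uM addition) then DTNB (15 mM addition). Kinetic TNB absorbance, 405 nm filter. Four-parameter Hill fit across titration.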
Pf growth 48h – inhibits P. falciparum growth in the first generation, 48 h; Potency, µM (titrated, usually from 28.7 µM), inactives show top-dose activity change, negative = inhibition, actives largely listed as inhibitors; AID 504832; P. falciparum luciferase growth in erythrocytes, 48 h; hit rate 5.9% among 310,000; note: potency is the fitted concentration of half-maximal effect; % is set by controls: 0 for no effect and ±100 for the full control effect
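Luciferase-expressing P. falciparum in infected erythrocytes (2% hematocrit, 0.1% parasitemia final) in RPMI 1640/0.5% Albumax were exposed to compound for 48 hours at 37 C, 5% CO2; growth read as luminescence.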
SARS PLpro yeast-2 – Validates SARS-CoV PLpro inhibitor hits in yeast | shares compounds with SARS PLpro yeast-1 | yeast expressing SARS-CoV PLpro, growth phenotype rescue | calls only | hit rate 19% among 1,000 | AID 652038; call rule not given here
Active calls of the source: *; i = inactive; u = inconclusive; x = not tested or not shown; + = active, no number; [ ] = dose if it differs, or a comment. Shown are actives, neighbours in structure and some others; about 12% of the full set was active somewhere. Unless noted, calls come from the whole dose curve; as a rule, active = well fitted curve in the direction sought with a large enough effect; inconclusive = small, poorly fitted or top-dose-only effect, or another doubt; inactive = no such curve, though single readings can be large; an effect the other way counts as inactive or inconclusive.

SMILES	AmpC detergent	Pf growth 96h	AmpC no deterg	SARS PLpro yeast-1	Sm TGR inh	Pf growth 48h	SARS PLpro yeast-2
Fc1ccc(/C=N/Nc2cc(N3CCOCC3)ncn2)cc1	2.0%	u	-15.5%	5.5%	-14.7%	77.3%	x
CC1=C(C(=O)N2CCc3ccccc32)C2(CCC(C)CC2)OC1=O (centres undefined)	-6.1%	u	29.6%	u	-0.4%	u	i
O=C(N/N=C/c1c(O)n(Cc2ccc(F)cc2)c(=O)[nH]c1=O)c1ccccc1O	-2.1%	u	-38.8%	11.2µM*	35.5µM*	11.6%	i
COc1ccc(-c2cn(CCN)c(-c3ccncc3)n2)cc1	-0.3%	12.4%	-13.9%	2.1%	-17.4%	-8.3%	x
CC(C)Nc1nc(NC(C)C)nc(OCCOC(=O)c2ccccc2)n1	-13.2%	u	-14.9%	u	-3.0%	-26.1%	i
Cc1c(NC(=O)CSc2ccc(Cl)cc2)cccc1-c1nc2ncccc2o1	-1.6%	u	17.5%	u	6.9%	-5.2%	u
CCOc1ccccc1Nc1nnc(SCc2nnc(-c3cc(OC)c(OC)c(OC)c3)o2)s1	-12.7%	u	96.1%	u	-1.8%	u	i
COC(=O)Sc1nc(N2CCOCC2)c2c(c1C#N)CC(C)(C)OC2	-16.1%	u	39.7%	10µM*	-33.0%	32.9%	+
CCOC(=O)c1sc(C)c2c1NC(C)(c1cccs1)NC2=O (centres undefined)	-5.4%	x	-25.9%	-3.7%	2.2%	u	x
O=C(NCc1ccccc1)c1cccc(NC(=O)c2ccco2)c1	-13.1%	24.0%	-10.8%	-7.5%	0.0%	x	x
O=c1oc2ccccc2c(N2CCN(c3ccccc3F)CC2)c1CN1CCCC1	14.7%	x	x	x	-4.8%	x	x
C=CCn1c(O)c(N=NC(=S)Nc2cccc(C)c2)c2ccccc21	u	-22.9%	10.2%	u	7.5%	1.85µM*	+
CC(C)(C)c1nnc(N/N=C/c2cc(Br)ccc2O)n(N)c1=O	7.1%	8.28µM*	-32.0%	x	0.1%	3.29µM*	i
CCCOc1ccc(/C=C/C(=O)Nc2ccc([N+](=O)[O-])cc2)cc1	-0.7%	u	-23.9%	-10.7%	-24.7%	u	x
COc1ccc2nc(SCC(=O)Nc3ccccc3)[nH]c2c1	10.1%	-73.1%	-16.2%	x	3.1%	13.7%	i
COc1ccc(CNC(=O)C/C(C)=N/NC(=O)C23CC4CC(CC(C4)C2)C3)cc1	8.4%	47.4%	7.2%	-0.8%	-35.9%	-9.8%	x
CCc1nnc(NC(=O)CSc2nccn2-c2cccc(C)c2)s1	-14.4%	-28.0%	-9.0%	12.6µM*	-11.5%	x	i
CCCn1cc(S(=O)(=O)c2ccccc2)c(=O)c2cc(F)c(N3CCCC(C)C3)cc21 (centres undefined)	2.6%	x	x	x	-0.4%	x	x
CCNC(=S)Nc1ccc(C)c(Cl)c1	5.0%	21.5%	-11.7%	u	1.8%	-3.7%	+
O=C(NCC(c1cccnc1)N1CCN(Cc2ccccc2)CC1)C(=O)Nc1cccc(F)c1 (centres undefined)	-8.9%	x	x	x	-5.7%	x	x
CC(=O)NCCc1cc2ccc(C)cc2[nH]c1=O	-6.7%	x	-18.3%	u	-13.5%	18.8%	i
CNC[C@@H]1Oc2ccc(NC(=O)Nc3c(C)noc3C)cc2CC(=O)N([C@H](C)CO)C[C@H]1C	x	x	-2.9%	11.2µM*	x	x	i
Cc1[nH]c(=S)c(C#N)c(-c2ccccc2)c1C(=O)Nc1ccccc1	2.4%	31.8%	-52.8%	-0.9%	-4.9%	9.1%	x
O=C(CCNS(=O)(=O)c1cccs1)Nc1ccccc1F	0.8%	u	-23.5%	u	-20.5%	7.4%	i
COc1ccc(C(=O)NCCn2ccc3ccccc32)cc1	-0.2%	-0.5%	-25.9%	-4.2%	-0.9%	u	x
SMILES	AmpC detergent	Pf growth 96h	AmpC no deterg	SARS PLpro yeast-1	Sm TGR inh	Pf growth 48h	SARS PLpro yeast-2
COc1ccc(-c2noc(N3CCC(C(=O)Nc4ccccc4OC)CC3)n2)cc1	-16.5%	3.3%	9.3%	-7.7%	9.9%	u	x
CC(C)C(c1nnnn1Cc1cccs1)N1CCN(c2ccccc2)CC1 (centres undefined)	-3.9%	-19.0%	-14.2%	12.1%	14.1%	-8.7%	x
COc1ccc(NC(=O)c2c(NCc3cccc(F)c3)sc3c2CCCC3)c(OC)c1	0.3%	x	x	x	-15.1%	x	x
Clc1ccc(-c2nc(NCCCN3CCOCC3)c3ccccc3n2)cc1	-1.5%	u	145.8%	0.1%	-10.0%	u	x
CC1CCN(CCCNc2cc(NCCO)c([N+](=O)[O-])c3nonc23)CC1	1.0%	-10.0%	-19.6%	0.7%	-3.1%	2.5%[0.00184 µM]	x
Cc1ccc(OC2=NS(=O)(=O)c3ccccc32)cc1	-4.6%	x	-17.0%	u	-16.1%	-10.2%	i
Cc1n[nH]c(C)c1CCNC(=O)C1CCC(=O)N(Cc2ccccc2F)C1 (centres undefined)	2.9%	-40.9%	45.9%	4.2%	12.3%	15.9%	x
O=C(O)c1cc(C2CC2)nn1-c1ccccc1	-8.5%	35.2%	-23.7%	u	-24.1%	x	i
COc1ccc(-c2ccc(C)cc2)cc1[C@H]1[C@H]2C=CC[C@@H](C)[C@@H]2C(=O)N1Cc1ccccc1	3.8%	u	-27.1%	-0.5%	u	u	x
CCCNC(=O)c1ccc(Cn2c(=S)[nH]c3c([nH]c4ccc(OC)cc43)c2=O)cc1	10.3%	9.0%	33.6%	14.1µM*	6.5%	u	i
Cc1nc2ccc(S(=O)(=O)N(C)CC(=O)Nc3ccccc3F)cc2s1	2.5%	0.2%	-14.9%	8.3%	10.9%	u	x
Cc1cccc(C)c1NC(=O)CN(C)C(=O)c1ccccc1SCC(=O)N1CCCC1	5.6%	38.1%	-2.1%	14.1µM*	2.3%	0.8%	i
COc1ccc(C2C(C(N)=O)=C(C)Nc3nc(CCCO)nn32)c(OC)c1 (centres undefined)	23.9%	x	x	x	-3.4%	x	x
Cc1nc(SCC(=O)N(C)C2CCS(=O)(=O)C2)c(C#N)c(C)c1C (centres undefined)	-2.9%	11.4%	-16.9%	1.6%	-8.0%	2.6%	x
COc1ccc2[nH]c3c(=O)n(CCCC(=O)NC4CCC(C)CC4)c(=S)[nH]c3c2c1 (centres undefined)	-5.0%	10.3%	-31.0%	0.0%	-15.2%	18.7%	x
COc1ccc(C(C(=O)NC2CCCC2)N(C(=O)Cc2cccs2)C2CC2)cc1OC (centres undefined)	2.0%	0.0%	-8.5%	-1.0%	-3.8%	-15.3%	x
CCOC(=O)C(C)S(=O)(=O)c1ccc(C(F)(F)F)cn1 (centres undefined)	-1.0%	10.2%	-2.7%	u	7.7%	12.6%	i
